This is an account of results in the supplement of paper PMC9694430.

Common to all, as to assay: thermal shift delta Tm vs DMSO control; higher = stronger stabilization (binding)
What all share (conditions): 12.5 µM; protein concentration 2 µM

One assay deals with LOC_OS01G57100-cb003. The procedure, abridged: (§1)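 Thermal shift values come from differential scanning fluorimetry on purified rice kinase domains made in E. coli, with melting temperatures obtained from Boltzmann fits. Samples of 19.5 μl held 2 μM kinase, 100 mM potassium phosphate pH 7.5, 150 mM NaCl, 10% glycerol, 5 × SYPRO Orange and compound in DMSO, and were heated from 25°C to 95°C at 0.05°C/s. Each shift is a triplicate mean relative to the DMSO-only protein sample.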

The next assay deals with LOC_OS01G60330-cb001. The procedure, abridged:
as §1

Another assay deals with LOC_OS01G60700-cb002. An outline of the steps: as §1
Another assay concerns LOC_OS01G63280-cb003. The procedure, abridged: as §1
For another assay, the system named is LOC_OS01G67340-cb003. The procedure, abridged:
as §1

The test system of the next assay is LOC_OS01G70970-cb002. An outline of the steps:
as §1

In a further assay the test system is LOC_OS02G07810-cb001. The procedure, abridged: as §1
The test system of the next assay is LOC_OS02G08530-cb003. The procedure, abridged:
as §1

In a further assay the test system is LOC_OS02G14120-cb001. An outline of the steps:
as §1

A further assay concerns LOC_OS02G17970-cb001. An outline of the steps: as §1
Another assay relates to LOC_OS02G45750-cb003. An outline of the steps: as §1
The subject of another assay is LOC_OS02G54510-cb004. The procedure, abridged: as §1
A further assay has as its system LOC_OS03G04050-cb001. An outline of the steps:
as §1

The test system of another assay is LOC_OS03G12390-cb001. The procedure, abridged:
as §1

For another assay, the system named is LOC_OS03G27990-cb004. An outline of the steps: as §1
The next assay concerns LOC_OS03G50450-cb001. The procedure, abridged: as §1
The subject of the next assay is LOC_OS03G50810-cb003. The procedure, abridged:
as §1

For the next assay, the system named is LOC_OS04G35114-cb001. The procedure, abridged:
as §1

Another assay deals with T1, LOC_OS04G38480-cb003.
T1 sequence (whole entry): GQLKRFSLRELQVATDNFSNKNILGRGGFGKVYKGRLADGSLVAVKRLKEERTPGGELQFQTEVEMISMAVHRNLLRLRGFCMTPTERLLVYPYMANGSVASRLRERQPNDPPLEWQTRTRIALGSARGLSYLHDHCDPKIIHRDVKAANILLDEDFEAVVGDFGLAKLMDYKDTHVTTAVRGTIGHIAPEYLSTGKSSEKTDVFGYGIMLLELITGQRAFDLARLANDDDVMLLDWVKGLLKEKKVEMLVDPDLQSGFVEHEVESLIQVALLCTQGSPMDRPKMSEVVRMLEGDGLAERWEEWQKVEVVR
An outline of the steps: as §1

In another assay the test system is T2, LOC_OS04G41100-cb001.
T2 sequence (whole entry): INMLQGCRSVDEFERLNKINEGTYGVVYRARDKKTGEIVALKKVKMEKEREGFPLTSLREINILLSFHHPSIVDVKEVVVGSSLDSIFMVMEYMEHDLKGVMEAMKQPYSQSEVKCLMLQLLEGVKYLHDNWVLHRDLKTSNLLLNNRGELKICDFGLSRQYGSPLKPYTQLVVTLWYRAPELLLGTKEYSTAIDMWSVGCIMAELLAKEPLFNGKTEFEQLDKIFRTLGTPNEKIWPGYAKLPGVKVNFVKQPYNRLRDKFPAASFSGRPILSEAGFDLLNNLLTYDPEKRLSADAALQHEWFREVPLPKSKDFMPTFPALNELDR
An outline of the steps:
as §1
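Further: purified Escherichia coli-expressed rice kinase domain construct.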

Turning to `Oc1c(F)cc(-c2cnccc2-c2ccc(N3CCOCC3)cc2)cc1F`, the “thermal shift delta Tm” value with LOC_OS01G57100-cb003 stood at 1.14 °C; in the assay on LOC_OS01G60330-cb001, 1.01 °C; with LOC_OS01G60700-cb002, 0.34 °C; in the assay on LOC_OS01G63280-cb003, 0.58 °C; in the assay on LOC_OS01G67340-cb003 it was 0.1 °C; in the assay with LOC_OS01G70970-cb002, 0.21 °C. The “thermal shift delta Tm” value is 0.35 °C with LOC_OS02G07810-cb001; 0.7 °C with LOC_OS02G08530-cb003; 0.35 °C in the assay with LOC_OS02G14120-cb001; 0.29 °C in the assay on LOC_OS02G17970-cb001; 0.77 °C in the assay with LOC_OS02G45750-cb003; 0.07 °C in the assay on LOC_OS02G54510-cb004. Moreover, the “thermal shift delta Tm” value in the assay on LOC_OS03G04050-cb001 is 0.28 °C; with LOC_OS03G12390-cb001 it was -0.05 °C; in the assay on LOC_OS03G27990-cb004, 0.11 °C; with LOC_OS03G50450-cb001, 0.25 °C; with LOC_OS03G50810-cb003, 0.2 °C; in the assay with LOC_OS04G35114-cb001 it was 1.09 °C. For the same compound, the “thermal shift delta Tm” value is 0.6 °C in the assay on LOC_OS04G38480-cb003 and 0.44 °C with LOC_OS04G41100-cb001.
As to `Cc1ccccc1CN1C2=NCCN2C(=O)C2=C1CCN(Cc1ccccc1)C2` [TIC10 Analogue], the “thermal shift delta Tm” value with LOC_OS01G57100-cb003 was 1.53 °C; with LOC_OS01G60330-cb001 it was 0.24 °C; with LOC_OS01G60700-cb002, 1.04 °C; in the assay on LOC_OS01G63280-cb003, 0.12 °C; in the assay on LOC_OS01G67340-cb003, -0.3 °C; with LOC_OS01G70970-cb002, 0.36 °C. Also, the “thermal shift delta Tm” value in the assay with LOC_OS02G07810-cb001 is 0.85 °C; in the assay on LOC_OS02G08530-cb003 it was 1.02 °C; in the assay on LOC_OS02G14120-cb001, -0.11 °C; in the assay on LOC_OS02G17970-cb001, 0.86 °C; with LOC_OS02G45750-cb003 it was -0.1 °C; in the assay with LOC_OS02G54510-cb004 it was 0.13 °C. Moreover, the “thermal shift delta Tm” value is 0.49 °C in the assay with LOC_OS03G04050-cb001; -0.16 °C with LOC_OS03G12390-cb001; 0.09 °C with LOC_OS03G27990-cb004; 0.31 °C in the assay on LOC_OS03G50450-cb001; 0.21 °C with LOC_OS03G50810-cb003; 0.79 °C in the assay on LOC_OS04G35114-cb001. The “thermal shift delta Tm” value was 0.2 °C with LOC_OS04G38480-cb003 and 0.45 °C in the assay on LOC_OS04G41100-cb001.
On to `O=C(Nc1nc2cccc(-c3ccc(CN4CCS(=O)(=O)CC4)cc3)n2n1)C1CC1` [Filgotinib (GLPG0634)], for which the “thermal shift delta Tm” value with LOC_OS01G57100-cb003 came out at 1.32 °C; in the assay on LOC_OS01G60330-cb001, 2.66 °C; with LOC_OS01G60700-cb002, 0.53 °C; in the assay with LOC_OS01G63280-cb003, 0.12 °C; in the assay with LOC_OS01G67340-cb003, 0.43 °C; in the assay on LOC_OS01G70970-cb002 it was 0.37 °C. In addition, the “thermal shift delta Tm” value with LOC_OS02G07810-cb001 amounted to 0.52 °C; in the assay on LOC_OS02G08530-cb003 it was 0.93 °C; with LOC_OS02G14120-cb001, 2.91 °C; with LOC_OS02G17970-cb001 it was 0.47 °C; with LOC_OS02G45750-cb003, 1.04 °C; with LOC_OS02G54510-cb004, 0.58 °C. For the same compound, the “thermal shift delta Tm” value in the assay with LOC_OS03G04050-cb001 worked out at 0.6 °C; in the assay with LOC_OS03G12390-cb001 it was 0.31 °C; in the assay on LOC_OS03G27990-cb004, 0.64 °C; with LOC_OS03G50450-cb001 it was 1.73 °C; with LOC_OS03G50810-cb003, 0.86 °C; with LOC_OS04G35114-cb001 it was 1.37 °C. The “thermal shift delta Tm” value in the assay with LOC_OS04G38480-cb003 was 1.66 °C; in the assay on LOC_OS04G41100-cb001, 0.6 °C.
In the case of `CC[C@H](CO)Nc1nc(NCc2ccccc2)c2ncn(C(C)C)c2n1` [Roscovitine (Seliciclib,CYC202)], the “thermal shift delta Tm” value in the assay on LOC_OS01G57100-cb003 was 0.43 °C; in the assay with LOC_OS01G60330-cb001 it was 0.99 °C; in the assay with LOC_OS01G60700-cb002 it was 0.89 °C; in the assay with LOC_OS01G63280-cb003, 0.16 °C; with LOC_OS01G67340-cb003, -0.54 °C; in the assay with LOC_OS01G70970-cb002 it was 0.28 °C. Besides, the “thermal shift delta Tm” value in the assay with LOC_OS02G07810-cb001 is 0.93 °C; in the assay with LOC_OS02G08530-cb003, 0.8 °C; in the assay on LOC_OS02G14120-cb001, 0.04 °C; with LOC_OS02G17970-cb001 it was 0.31 °C; with LOC_OS02G45750-cb003, 0.1 °C; with LOC_OS02G54510-cb004 it was 0.11 °C. Besides, the “thermal shift delta Tm” value in the assay on LOC_OS03G04050-cb001 is 0.22 °C; in the assay with LOC_OS03G12390-cb001, 0.14 °C; in the assay with LOC_OS03G27990-cb004, -0.05 °C; in the assay on LOC_OS03G50450-cb001 it was 0.28 °C; with LOC_OS03G50810-cb003, 0.02 °C; in the assay on LOC_OS04G35114-cb001, 0.57 °C. The “thermal shift delta Tm” value in the assay with LOC_OS04G38480-cb003 came out at 0.99 °C; in the assay on LOC_OS04G41100-cb001 it was 0.53 °C.
